Results on 82 compounds are retold here after PubChem BioAssay AID376 (PDSP, 2006).

The campaign covered roughly 2,000 compounds. About 250 (12%) were called active. Shown is part of a subset that was picked to be rich in actives. Values without a mark were called inactive. Rule as the data show it: active = hERG blockade below about -20% or above about 20%; inactive = in between.

Voltage-gated inwardly rectifying potassium channel KCNH2 (Homo sapiens), sequence (Q12809 whole entry, looked up): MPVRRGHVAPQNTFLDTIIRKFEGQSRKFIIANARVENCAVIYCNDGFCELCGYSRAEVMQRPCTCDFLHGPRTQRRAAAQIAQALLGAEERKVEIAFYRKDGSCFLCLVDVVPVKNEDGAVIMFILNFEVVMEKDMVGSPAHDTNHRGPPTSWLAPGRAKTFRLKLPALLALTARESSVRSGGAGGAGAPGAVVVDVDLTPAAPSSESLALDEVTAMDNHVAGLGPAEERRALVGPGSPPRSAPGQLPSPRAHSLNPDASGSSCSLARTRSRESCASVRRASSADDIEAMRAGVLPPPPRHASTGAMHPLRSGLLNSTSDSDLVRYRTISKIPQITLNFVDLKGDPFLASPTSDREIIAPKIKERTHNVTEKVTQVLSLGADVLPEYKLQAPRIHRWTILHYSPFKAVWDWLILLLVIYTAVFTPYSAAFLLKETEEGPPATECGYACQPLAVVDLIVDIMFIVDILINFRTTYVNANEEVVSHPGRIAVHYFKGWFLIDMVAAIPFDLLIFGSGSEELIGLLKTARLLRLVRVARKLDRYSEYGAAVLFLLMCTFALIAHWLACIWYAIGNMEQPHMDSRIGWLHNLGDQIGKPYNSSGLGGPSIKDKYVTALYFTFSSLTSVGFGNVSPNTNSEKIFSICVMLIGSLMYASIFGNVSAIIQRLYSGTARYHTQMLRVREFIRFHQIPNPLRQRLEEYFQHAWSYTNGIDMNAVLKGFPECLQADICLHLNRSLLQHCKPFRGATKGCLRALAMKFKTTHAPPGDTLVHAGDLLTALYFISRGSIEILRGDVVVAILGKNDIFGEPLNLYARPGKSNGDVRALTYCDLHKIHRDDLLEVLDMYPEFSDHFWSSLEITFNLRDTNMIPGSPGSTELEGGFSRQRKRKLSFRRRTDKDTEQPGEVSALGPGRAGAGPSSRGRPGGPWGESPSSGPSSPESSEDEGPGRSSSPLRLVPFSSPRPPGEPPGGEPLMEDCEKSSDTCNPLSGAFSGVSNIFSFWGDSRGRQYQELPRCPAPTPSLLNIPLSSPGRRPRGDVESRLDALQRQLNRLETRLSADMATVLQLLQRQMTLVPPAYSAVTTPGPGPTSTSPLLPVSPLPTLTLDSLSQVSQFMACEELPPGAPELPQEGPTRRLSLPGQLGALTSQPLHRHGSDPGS

This experiment addresses Voltage-gated inwardly rectifying potassium channel KCNH2 (Homo sapiens) (UniProt Q12809). Description: KCNH2 potassium channel function modulators, cell-based (AID 376).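 Also: 0% = buffer alone and 100% = reference blocker.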 The following applies: hERG-expressing cells, channel activity single-concentration screen; concentration not given here. For orientation: Block of hERG is tested as a sign of cardiac risk.
Turning to `COC(=O)c1c(C)ccc2c(O)c3c(cc12)C(=O)c1c2c(cc(O)c1C3=O)C1(C)OC(C)(O2)C(O)C(N(C)C)C1O` (configuration not stated), the hERG blockade was 18.8%.

On to `Nc1ccccc1O.O.O=C(O)C1[O][Sb][O]C1C(=O)O` (configuration not stated), for which the hERG blockade was 16.3%.

Regarding `O=C(O)c1cc(N=Nc2ccc([As](=O)(O)O)cc2)ccc1O`, the hERG blockade is 3.08%. With `C[N+]1([O-])C2CCC1CC(OC(=O)C(CO)c1ccccc1)C2` (configuration not stated), the hERG blockade was -12.1%.

Consider `Cc1ccc(S(=O)(=O)OC2CN3CCC2CC3)cc1` (configuration not stated), for which the hERG blockade is 2.18%.

Regarding `CC12Cc3cnc(-c4ccccc4)nc3CC1CCC1C2CCC2(C)C1CCC2(C)O` (configuration not stated), the hERG blockade was 6.41%.

For `O=C(O)CC1OCC=C2CN3CCC45c6ccccc6NC4C1C2CC35` (configuration not stated), the hERG blockade was -7.07%.

As to `O=S(=O)(O)C(=Cc1ccccc1)c1ccccc1` (tested in a mixture with another compound), the hERG blockade is -5.32%. Then `NC(Cc1cc(Br)c(O)c(Br)c1)C(=O)O` (configuration not stated), with 9.07%; and `Cc1ccc(S(=O)ON2CCC(C(=O)O)(c3ccccc3)CC2)cc1` (configuration not stated), with 4.76%. `CC(C)=CC1C(C(=O)OCc2cc3c(cc2Cl)OCO3)C1(C)C` (configuration not stated): the hERG blockade was 1.35%. Then `Oc1ccc(CCNCc2cc3c(cc2Br)OCO3)cc1`, with -0.605%; and `Nc1ccc(S(=O)(=O)c2ccc(NCN3C(=O)NC(=O)C(=O)C3=O)cc2)cc1`, with 20%; and `CC12CN(CC[N+](C)(C)C)CC1(C)C1CCC2O1` (configuration not stated), with -0.461%. For the compound `COc1ccc(CC(N)c2ccc(OC)cc2)cc1` (configuration not stated), the hERG blockade is 16.9%. Then `NCC(O)CSP(=O)(O)O` (configuration not stated), with -13.3%; and `O=C(O)C1C2c3ccccc3C(c3ccccc32)C1C(=O)NCC1CC1` (configuration not stated), with -8.3%; and `Nc1nc(N)c(N=Nc2ccc([As](=O)(O)O)cc2)c(=O)[nH]1`, with 13.9%.

As to `COc1cc2c(cc1OC)C13CCN4CC5=CCOC(CC(=O)O)C(C5CC41)C3N2` (configuration not stated), the hERG blockade is 2.07%. Next, `CC(C)c1ccc(C(c2c(O)c3ccccc3oc2=O)c2c(O)c3ccccc3oc2=O)cc1`: 15.3%; `c1cc(CCN2CCCCC2)ccn1`: -7.49%; `CCc1ccc(CCN2CCCCC2)nc1`: -0.853%. Regarding `CC(C)c1ccc(C(O)(C(=O)O)c2ccc(C(C)C)cc2)cc1`, the hERG blockade was 7.38%. With `O=C(Nc1cc[c]([Sb](=[O])([OH])[OH])cc1)c1ccccc1`, the hERG blockade was 5.03%.

On to `N#CCCCC[N+]12CN3CN(CN(C3)C1)C2`, for which the hERG blockade is 6.19%. For the compound `S=P(C1CCCCC1)(C1CCCCC1)C(c1cccnc1)N1CCCC1` (configuration not stated), the hERG blockade is 1.56%. In the case of `c1nc(N2CC2)c2cnn(C3CCCCO3)c2n1` (configuration not stated), the hERG blockade was 4.58%. On to `CC1CCC2N(C1)CC1C3(O)CC45OC6(O)C(O)CCC4(C)C6CCC5C3(O)CC(O)C1(O)C2(C)O` (configuration not stated), for which the hERG blockade is 12.9%. With `COc1cc2c(cc1O)CC1c3c(cc(O)c(OC)c3-2)CCN1C` (configuration not stated), the hERG blockade was 4.49%. Consider `Nc1nnnn1CCO`, for which the hERG blockade is -1.1%.

`CC(O)CN(CCN(CC(C)O)CC(C)O)CC(C)O.O=[N+]([O-])[O-].[Cu+2]` (configuration not stated): the hERG blockade was 13.4%. As to `COC(=O)C1c2cc3c(c(O)c2C(O)CC1(C)O)C(=O)c1c(O)cc2c(c1C3=O)OC1OC2(C)C(O)C(N(C)C)C1O` (configuration not stated), the hERG blockade was 18.4%. Consider `CCC1C2Cc3ccc(O)cc3C1(CC)CCN2C` (configuration not stated), for which the hERG blockade is 1.71%. As to `NC1(P(=O)(O)O)CCCCC1`, the hERG blockade is -4.89%. `CS(=N)(=O)CCC(N)P(=O)(O)O` (configuration not stated): the hERG blockade is -8.23%. Turning to `Cc1ccc(C2(c3ccc(C)c(O)c3C)CCN(C)CC2)c(C)c1O`, the hERG blockade was 21.1% (active). As to `CC(=O)OC1CCC2(C)C(CCC3C2CC(=O)C2(C)C3CC(N3CC3)C2C(C)=O)C1` (configuration not stated), the hERG blockade was 2.23%.

As to `N=C(N)n1cc(C=NN=C(N)N)cn1`, the hERG blockade is 47.3% (active). In the case of `O=C(O)CNC(=O)c1ccc([As](=O)(O)O)cc1`, the hERG blockade is -21.5% (active). Regarding `NCCc1ccc(S(=O)(=O)O)cc1[N+](=O)[O-]`, the hERG blockade is 2.55%. `CC12CCC(CN(CCC[N+](C)(C)C)C1)C2(C)C` (configuration not stated): the hERG blockade is 4.55%. Next, `CC(Br)C(=O)NC(CO)C(=O)O` (configuration not stated): 16.5%; `C[n+]1c(C=Cc2ccc(O)c3ncccc23)[se]c2ccccc21`: 24% (active). On to `Nc1nc(N)c(N=Nc2ccc([As](=O)(O)O)c(O)c2)c(N)n1`, for which the hERG blockade is -5.01%.

Regarding `c1ccc2c(c1)Sc1ccccc1N2CC1CN2CCC1CC2` (configuration not stated), the hERG blockade was 69.3% (active). As to `CC1=NN(c2ccccc2)C(=O)C1N=Nc1ccc([As](=O)(O)O)c(O)c1` (configuration not stated), the hERG blockade is 32.9% (active). `O.O.[NH-]C1(C(=O)O)CCCC1.[NH-]C1(C(=O)O)CCCC1.[Ni+2]`: the hERG blockade is 1.76%. In the case of `NC(CCl)=NC1CN2CCC1CC2` (configuration not stated), the hERG blockade was -4.96%. With `COC(=O)C1C(=O)C(C(=O)OC)C2CCC1N2C` (configuration not stated), the hERG blockade was -6.77%. In the case of `C(=NCCN1CCOCC1)=NC1CCCCC1`, the hERG blockade was 6.97%. Take `CC(CN(C)C)C(C#N)(c1ccccc1)c1ccccc1` (configuration not stated): the hERG blockade is 3.3%. Then `CC1=NN(c2ccc(S(=O)(=O)O)cc2C)C(=[OH+])C1N=Nc1cc(S(=O)(=O)[O-])ccc1C(=O)O.[Cr].[OH-]` (configuration not stated), with -5.52%; and `NCCc1c[nH]c2ccc(OC(=O)C(=O)O)cc12`, with -28.9% (active); and `O=c1[nH]c2ccccc2n1CCCN1CCC(n2c(=O)[nH]c3cc(Cl)ccc32)CC1`, with 67.7% (active).

Turning to `CCNCCC1(CC)C(=O)NC(=O)NC1=O`, the hERG blockade is -21.7% (active).

For the compound `NC(Cc1c[nH]c2cc([N+](=O)[O-])ccc12)C(=O)O` (configuration not stated), the hERG blockade was -0.372%. `Nc1c(C(=O)Nc2ccc([As](=O)(O)O)cc2)cnc2nnnn12`: the hERG blockade was 6.38%. On to `CC1CCC2(O)C3(C)CC4(O)OC2(C1O)C1(O)C3(O)C(OC(=O)c2ccc[nH]2)C(O)(C(C)C)C41C` (configuration not stated), for which the hERG blockade was 2.45%. Take `O=[As](O)(O)c1ccc2nc3cc([As](=O)(O)O)ccc3nc2c1`: the hERG blockade was 6.6%. For `CC(Br)CN(CC(C)Br)c1ccc2c(c1)Cc1ccccc1-2` (configuration not stated), the hERG blockade was 3.41%. For the compound `CC1=C2C(=O)C3C(CC=C4CC(O)CCC43C)C2CCC12OC1CC(C)CNC1C2C` (configuration not stated), the hERG blockade was 18.8%. As for `Cn1c(=O)c2[nH]cnc2n(C)c1=O.[CH2-]C(Cc1cccc2cc(C(=O)O)c(=O)oc12)OC.[Hg+2].[OH-]` (configuration not stated), the hERG blockade was -6.48%. For the compound `O=[As](O)(O)c1ccc(NCc2ccccc2)cc1`, the hERG blockade was -4.95%. Turning to `Cc1ncc([N+](=O)[O-])n1CCN=[N+]=[N-]`, the hERG blockade was -3.49%. For the compound `O=P(O)(O)c1ccccc1` (tested in a mixture with another compound), the hERG blockade was -2.7%.

Regarding `CCC1CN2CCc3cc(OC)c(OC)cc3C2CC1CC1NCCc2c1[nH]c1ccc(O)cc21` (configuration not stated), the hERG blockade is 35.8% (active). As for `CC1CCC2(NC1)OC1CC3C4CC=C5CC(O)CCC5(C)C4CCC3(C)C1C2C` (configuration not stated), the hERG blockade was 5.44%. In the case of `COc1cc2ccccc2c2cc([N+](=O)[O-])oc12`, the hERG blockade was 15.9%. Turning to `CC(C)CCC1(CCN)C(=O)NC(=O)NC1=O`, the hERG blockade is -21.5% (active). Regarding `NNc1c(C(N)=O)c2c(N)ncnc2n1C1OC(CO)C(O)C1O` (configuration not stated), the hERG blockade was 6.28%. On to `O=C(CC(c1ccccc1)c1c(O)c2ccccc2oc1=O)c1ccccc1` (configuration not stated), for which the hERG blockade is 22.2% (active).

For the compound `O=C(O)C(Br)C(Br)C(=O)O` (configuration not stated), the hERG blockade is 10.9%. Then `Cc1ccc(OP(=O)(Oc2ccc(C)cc2)N2C=Cc3ccccc3C2C#N)cc1` (configuration not stated), with 0.907%; and `CCNC(C)(C)C(SS)c1ccc(Br)cc1` (configuration not stated), with -7.7%; and `CC1OC(OC2CC(O)C3(CO)C4C(O)CC5(C)C(C6=CC(=O)OC6)CCC5(O)C4CCC3(O)C2)C(O)C(O)C1O` (configuration not stated), with 2.43%. Turning to `O=[As](O)(O)c1ccc(Cc2ccc([As](=O)(O)O)cc2)cc1`, the hERG blockade was -1.48%. Turning to `CC(c1ccccc1)N1CCN(C(C)c2ccccc2)CC1` (configuration not stated), the hERG blockade is 2.64%.

`NCCSC(c1ccccc1)c1ccccc1`: the hERG blockade is 21.8% (active). As to `CCC1(CCSC(=N)N)C(=O)NC(=O)NC1=O`, the hERG blockade was -24.7% (active). As for `CC(=O)OC1CC2(C)C(=CC1C1SCCS1)CCC1C2CCC2(C)C(OC(C)=O)CCC12` (configuration not stated), the hERG blockade was 4.12%. For `COc1cc2c(cc1OC)C13CC[N+]4(C)CC5=CCOC6CC(=O)N2C1C6C5CC34O` (configuration not stated), the hERG blockade is 0.126%. With `CCC1(O)C(=O)OCc2c1cc1n(c2=O)Cc2cc3c(NC(=O)CN)cccc3nc2-1` (configuration not stated), the hERG blockade is 7.93%.
